Source: PubChem BioAssay (NCATS)
Values without a mark were called inactive. Results filed as inconclusive are left out. Entries that show only a call come without a potency. Active and inactive are the calls of the source. Unless noted, calls come from the whole dose curve; as a rule, active = well fitted curve in the direction sought with a large enough effect; inconclusive = small, poorly fitted or top-dose-only effect, or another doubt; inactive = no such curve, though single readings can be large; an effect the other way counts as inactive or inconclusive.

Legend:
[1] = biological target: Glucocorticoid receptor (Homo sapiens) (UniProt P04150); test: GR-GFP Redistribution (AID 450;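 active = compounds whose dose series gives a full or clear partial fitted curve of increased nuclear translocation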; note: potency is the fitted concentration of half-maximal effect)
[2] = biological target: Glucocorticoid receptor (Homo sapiens) (UniProt P04150); test: GR-EFC Redistribution (AID 451; calls by dose curve; note: potency is the fitted concentration of half-maximal effect); conditions: CHO-K1 GR-EFC translocation, beta-gal luminescence, 2 h
Method in brief: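 CHO-K1 cells expressing nuclear EA and GR-ED fragments of b-gal; compounds titrated up to 46 uM final, 2 h at 37 C. GR nuclear translocation read as complemented b-gal luminescence after 1 h RT detection.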

[3] = biological target: Mitogen-activated protein kinase 10 (Mus musculus) (UniProt Q61831); test: JNK3 AlphaScreen Assay (AID 530; active = well fitted curve in either direction with a large enough effect, not every such curve was filed as active;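 note: kinase came from lysate of stimulated human HepG2 cells; signal reports phosphorylation of biotinylated GST-cJun 1-79 at Ser73 with 10 µM ATP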)
Method in brief: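 Activity was read by AlphaScreen after JNK3-containing HepG2 lysate (cytokine pre-activated) phosphorylated biotinylated GST-cJun with 10 uM ATP at room temperature. Phospho-Ser73 cJun antibody with Protein-A acceptor beads provided detection.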

[4] = biological target: ATP-dependent 6-phosphofructokinase (Trypanosoma brucei brucei) (UniProt O15648); test: qHTS Assay to Find Inhibitors of T. brucei phosphofructokinase: hit validation (AID 492961);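 note: luminescence reports ADP formed as PFK phosphorylates fructose-6-phosphate with ATP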
Method in brief: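 Compounds titrated; %activity normalized to 0x and 1x enzyme controls, curve-fitted. Readout: ADP-Glo luminescence after 45 min room-temperature reaction of 1.25 nM PFK, 0.1 mM ATP, 0.5 mM F6P, pH 8.0.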

[5] = biological target: DNA dC->dU-editing enzyme APOBEC-3G (Homo sapiens) (UniProt Q9HC16); test: qHTS for inhibitors of Vif-A3G interactions: Validation (AID 588379)
Method in brief: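 Yellow fluorescence (Ex 488, Em 500-530) of Vif-coexpressing HeLa A3G-eYFP cells, scanned by Acumen cytometer, reports blocked A3G degradation. Cells plated at 700/well overnight at 37 deg C before compound addition, then a further overnight compound incubation at 37 deg C.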

[6] = biological target: Luciferin 4-monooxygenase (Photinus pyralis) (UniProt P08659); test: Biochemical firefly luciferase enzyme assay for NPC (AID 624030);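 note: purified P. pyralis luciferase at 10 nM with luciferin and ATP substrate; nearly all actives have a fitted effect of over 70% in size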
Method in brief: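 Purified P. pyralis luciferase at 10 nM in 50 mM Tris Acetate (final), luminescence read within 5 minutes of enzyme addition to compounds. Activity normalised to PTC124 versus DMSO; concentration-response curves classed by r2, magnitude and activity.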

[7] = S16 Schwann cell viability assay (CellTiter-Glo assay) (AID 624031);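 note: native untransfected S16 rat Schwann cells; cellular ATP luminescence as a viability measure; nearly all actives have a fitted effect of over 70% in size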
Method in brief: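 Cells were seeded at 500-750 per well in phenol red-free DMEM with 10% FBS and left overnight. Compounds or DMSO were pinned in, incubation ran 24 h at 37 °C/5% CO2, then CellTiter-Glo reagent was added and luminescence measured.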

[8] = S16 Schwann cell PMP22 intronic element firefly luciferase assay (AID 624032); note: nearly all actives have a fitted effect of over 30% in size
Method in brief: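 Rat S16 Schwann cells stably carrying firefly luciferase driven by a PMP22 intronic element, in 10% FBS, treated 24 h at 37 C. ONE-Glo luminescence normalized to PTC124 control and DMSO (0%); curves classed by r2, magnitude and activity.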

[9] = S16 Schwann cell PMP22 intronic element beta-lactamase assay (AID 624044; calls by dose curve; note: nearly all actives have a fitted effect of over 15% in size); conditions: S16 rat Schwann cells, PMP22 element beta-lactamase FRET, 24 h; ratio activity, negative = inhibition: at 38.3 µM (top of the series)
Method in brief: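 Beta-lactamase reporter under a PMP22 intronic regulatory element in stable S16 rat Schwann cells; 24 h compound exposure. 460 nm blue signal normalized between DMSO (0%) and potassium clavulanate, with 535 nm FRET tracking viability; curves classed by r2 and response.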

[10] = qHTS profiling for inhibitors of Plasmodium falciparum proliferation (AID 504749); note: nearly all actives have a fitted effect of over 60% in size; note: potency is the fitted concentration of half-maximal effect; conditions: P. falciparum in erythrocytes, SYBR Green DNA, 72 h, at 28.7 µM (top of the series)
Method in brief: (§1)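 Each compound contacts P. falciparum-infected red blood cells for 72 h at 37 C; lysis buffer (Tris, EDTA, saponin, Triton X, SYBR Green I) is added and fluorescence measured next morning; values normalized to controls.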

[11] = test system: 3D7; test: as above; conditions: P. falciparum in erythrocytes, SYBR Green DNA, 72 h; series mostly up to 28.7 µM
Method in brief: as §1

[12] = test system: C2A; test: as above; conditions: P. falciparum in erythrocytes, SYBR Green DNA, 72 h; series mostly up to 28.7 µM
Method in brief: as §1

[13] = test system: CP191; test: as above; conditions: P. falciparum in erythrocytes, SYBR Green DNA, 72 h; series mostly up to 28.7 µM
Method in brief: as §1

[14] = test system: CP192; test: as above; conditions: P. falciparum in erythrocytes, SYBR Green DNA, 72 h; series mostly up to 28.7 µM
Method in brief: as §1

[15] = test system: CP217; test: as above; conditions: P. falciparum in erythrocytes, SYBR Green DNA, 72 h; series mostly up to 28.7 µM
Method in brief: as §1

[16] = test system: CP237; test: as above; conditions: P. falciparum in erythrocytes, SYBR Green DNA, 72 h; series mostly up to 28.7 µM
Method in brief: as §1

[17] = test system: CP250; test: as above; conditions: P. falciparum in erythrocytes, SYBR Green DNA, 72 h; series mostly up to 28.7 µM
Method in brief: as §1

[18] = test system: CP256; test: as above; conditions: P. falciparum in erythrocytes, SYBR Green DNA, 72 h; series mostly up to 28.7 µM
Method in brief: as §1

[19] = test system: CP262; test: as above; conditions: P. falciparum in erythrocytes, SYBR Green DNA, 72 h; series mostly up to 28.7 µM
Method in brief: as §1

[20] = test system: CP268; test: as above; conditions: P. falciparum in erythrocytes, SYBR Green DNA, 72 h; series mostly up to 28.7 µM
Method in brief: as §1

[21] = test system: CP269; test: as above; conditions: P. falciparum in erythrocytes, SYBR Green DNA, 72 h; series mostly up to 28.7 µM
Method in brief: as §1

[22] = test system: CP297; test: as above; conditions: P. falciparum in erythrocytes, SYBR Green DNA, 72 h; series mostly up to 28.7 µM
Method in brief: as §1

[23] = test system: CP315; test: as above; conditions: P. falciparum in erythrocytes, SYBR Green DNA, 72 h; series mostly up to 28.7 µM
Method in brief: as §1

[24] = test system: CP329; test: as above; conditions: P. falciparum in erythrocytes, SYBR Green DNA, 72 h; series mostly up to 28.7 µM
Method in brief: as §1

[25] = test system: DIV14; test: as above; conditions: P. falciparum in erythrocytes, SYBR Green DNA, 72 h; series mostly up to 28.7 µM
Method in brief: as §1

[26] = test system: DIV17; test: as above; conditions: P. falciparum in erythrocytes, SYBR Green DNA, 72 h; series mostly up to 28.7 µM
Method in brief: as §1

[27] = test system: Dd2; test: as above; conditions: P. falciparum in erythrocytes, SYBR Green DNA, 72 h; series mostly up to 28.7 µM
Method in brief: as §1

[28] = test system: ECU; test: as above; conditions: P. falciparum in erythrocytes, SYBR Green DNA, 72 h; series mostly up to 28.7 µM
Method in brief: as §1

[29] = test system: FAB9; test: as above; conditions: P. falciparum in erythrocytes, SYBR Green DNA, 72 h; series mostly up to 28.7 µM
Method in brief: as §1

[30] = test system: GB4; test: as above; conditions: P. falciparum in erythrocytes, SYBR Green DNA, 72 h; series mostly up to 28.7 µM
Method in brief: as §1

[31] = test system: HB3; test: as above; conditions: P. falciparum in erythrocytes, SYBR Green DNA, 72 h; series mostly up to 28.7 µM
Method in brief: as §1

[32] = test system: JCK; test: as above; conditions: P. falciparum in erythrocytes, SYBR Green DNA, 72 h; series mostly up to 28.7 µM
Method in brief: as §1

[33] = test system: PAD; test: as above; conditions: P. falciparum in erythrocytes, SYBR Green DNA, 72 h; series mostly up to 28.7 µM
Method in brief: as §1

[34] = test system: PC49; test: as above; conditions: P. falciparum in erythrocytes, SYBR Green DNA, 72 h; series mostly up to 28.7 µM
Method in brief: as §1

[35] = test system: TAB113; test: as above; conditions: P. falciparum in erythrocytes, SYBR Green DNA, 72 h; series mostly up to 28.7 µM
Method in brief: as §1

[36] = test system: W2; test: as above; conditions: P. falciparum in erythrocytes, SYBR Green DNA, 72 h; series mostly up to 28.7 µM
Method in brief: as §1

[37] = biological target: Cytochrome P450 2C9 (Homo sapiens) (UniProt P11712); test: qHTS Assay for Inhibitors and Substrates of Cytochrome P450 2C9 (AID 883); note: nearly all actives have a fitted effect of over 60% in size
Method in brief: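 Human CYP2C9 (10nM) with Luciferin-H at 100uM (its KM) in 25mM KPO4; compound preincubated 10 min at 37C, then NADPH regeneration for 60 min at 37C. Luciferin read by luminescence after detection reagent; normalized to 57uM sulphaphenazole as full inhibition.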

[38] = biological target: Cytochrome P450 2D6 (Homo sapiens) (UniProt P10635); test: qHTS Assay for Inhibitors and Substrates of Cytochrome P450 2D6 (AID 891);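 note: luciferin methyl ether substrate demethylated by CYP2D6 with NADPH regeneration; nearly all actives have a fitted effect of over 60% in size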
Method in brief: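 Luminescent read-out of luciferin formed by 5 nM human CYP2D6 demethylating 30 uM Luciferin-ME EGE (Km level) over 60 min at room temperature after NADPH regeneration addition. Data normalized to full inhibition by 1.43 uM quinidine.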

[39] = biological target: Cytochrome P450 2C19 (Homo sapiens) (UniProt P33261); test: qHTS Assay for Inhibitors and Substrates of Cytochrome P450 2C19 (AID 899); note: nearly all actives have a fitted effect of over 60% in size
Method in brief: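 5 nM human CYP2C19 with 10uM Luciferin-H EGE (at KM) in 50mM KPO4, compound preincubated 10 min at 37C, then NADPH regeneration for 60 min at 37C. Luciferin read by luminescence after detection reagent; normalized to 57uM ketoconazole as full inhibition.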

[40] = biological target: 3',5'-cyclic-AMP phosphodiesterase 4B (Homo sapiens) (UniProt Q07343); test: qHTS Assay for Inhibitors of PDE-IV (AID 607; active = well fitted activation curve with a large enough effect in the main read-out, with a control signal flat, not every such curve was filed as active)
Method in brief: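 The readout is membrane depolarisation from a cAMP-sensing CNG channel, detected with a potential dye at ex 535/em 590. Cells were HEK293-derived (endogenous PDE-IV) at 1000 cells/well, titrated up to 22.9 uM final.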

Sequence of Glucocorticoid receptor (Homo sapiens) (P04150 whole entry, looked up, the tested form may be a part): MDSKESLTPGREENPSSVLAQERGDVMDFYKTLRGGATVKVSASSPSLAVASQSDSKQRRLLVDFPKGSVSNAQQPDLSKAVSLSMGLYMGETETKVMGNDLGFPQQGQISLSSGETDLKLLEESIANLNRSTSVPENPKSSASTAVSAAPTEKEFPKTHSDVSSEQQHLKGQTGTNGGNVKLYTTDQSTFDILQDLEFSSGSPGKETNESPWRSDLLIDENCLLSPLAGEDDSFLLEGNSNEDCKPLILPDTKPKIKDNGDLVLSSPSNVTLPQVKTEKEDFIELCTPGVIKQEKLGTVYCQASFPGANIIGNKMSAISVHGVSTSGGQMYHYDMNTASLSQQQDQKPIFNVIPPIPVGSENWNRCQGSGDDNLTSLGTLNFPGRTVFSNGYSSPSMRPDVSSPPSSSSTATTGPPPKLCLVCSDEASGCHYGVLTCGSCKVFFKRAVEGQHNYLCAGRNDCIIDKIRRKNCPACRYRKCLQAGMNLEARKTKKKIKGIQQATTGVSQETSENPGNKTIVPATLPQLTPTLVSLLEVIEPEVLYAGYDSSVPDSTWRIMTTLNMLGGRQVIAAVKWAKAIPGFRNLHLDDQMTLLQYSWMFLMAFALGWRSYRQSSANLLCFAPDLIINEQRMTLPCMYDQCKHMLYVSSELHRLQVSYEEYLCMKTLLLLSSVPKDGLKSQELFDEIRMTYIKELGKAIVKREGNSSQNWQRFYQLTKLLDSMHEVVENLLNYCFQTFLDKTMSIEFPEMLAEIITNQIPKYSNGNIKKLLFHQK
Sequence of DNA dC->dU-editing enzyme APOBEC-3G (Homo sapiens) (Q9HC16 whole entry, looked up): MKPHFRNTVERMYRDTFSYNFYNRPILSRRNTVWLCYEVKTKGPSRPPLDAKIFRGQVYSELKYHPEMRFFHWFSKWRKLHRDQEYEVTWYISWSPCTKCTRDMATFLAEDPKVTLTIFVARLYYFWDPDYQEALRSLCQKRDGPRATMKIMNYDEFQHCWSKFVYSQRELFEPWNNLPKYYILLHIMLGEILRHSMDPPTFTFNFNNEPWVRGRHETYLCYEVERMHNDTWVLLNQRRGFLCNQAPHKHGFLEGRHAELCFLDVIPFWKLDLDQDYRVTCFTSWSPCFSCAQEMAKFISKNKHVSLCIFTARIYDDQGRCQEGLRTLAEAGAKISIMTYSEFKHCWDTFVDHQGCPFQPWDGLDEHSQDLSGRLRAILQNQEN
Sequence of Cytochrome P450 2C9 (Homo sapiens) (P11712 whole entry, looked up): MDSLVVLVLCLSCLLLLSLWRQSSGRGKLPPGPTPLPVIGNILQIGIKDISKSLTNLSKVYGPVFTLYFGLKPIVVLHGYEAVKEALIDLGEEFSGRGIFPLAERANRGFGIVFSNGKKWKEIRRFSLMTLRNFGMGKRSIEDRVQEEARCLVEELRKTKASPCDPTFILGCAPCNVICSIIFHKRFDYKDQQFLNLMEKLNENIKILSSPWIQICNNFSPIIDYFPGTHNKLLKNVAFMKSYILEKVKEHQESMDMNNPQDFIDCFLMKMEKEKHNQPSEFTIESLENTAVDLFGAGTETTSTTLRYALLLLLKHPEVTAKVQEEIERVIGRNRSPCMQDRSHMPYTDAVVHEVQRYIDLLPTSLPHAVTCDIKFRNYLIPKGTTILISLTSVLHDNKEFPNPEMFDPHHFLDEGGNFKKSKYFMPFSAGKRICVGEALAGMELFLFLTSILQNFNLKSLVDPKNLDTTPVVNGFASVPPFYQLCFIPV
Sequence of Cytochrome P450 2C19 (Homo sapiens) (P33261 whole entry, looked up): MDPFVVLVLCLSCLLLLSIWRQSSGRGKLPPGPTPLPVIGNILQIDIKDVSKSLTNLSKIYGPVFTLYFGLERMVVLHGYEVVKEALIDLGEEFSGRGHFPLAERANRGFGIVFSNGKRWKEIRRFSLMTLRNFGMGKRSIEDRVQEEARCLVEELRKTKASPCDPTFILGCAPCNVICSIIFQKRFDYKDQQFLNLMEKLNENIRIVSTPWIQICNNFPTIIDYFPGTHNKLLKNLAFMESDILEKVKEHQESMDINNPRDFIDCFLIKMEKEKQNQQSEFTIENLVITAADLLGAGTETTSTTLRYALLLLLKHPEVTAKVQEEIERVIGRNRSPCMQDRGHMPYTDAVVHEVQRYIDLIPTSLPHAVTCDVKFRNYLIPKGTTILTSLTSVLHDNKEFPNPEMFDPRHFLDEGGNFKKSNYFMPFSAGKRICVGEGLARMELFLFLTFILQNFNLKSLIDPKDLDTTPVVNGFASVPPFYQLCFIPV
Sequence of ATP-dependent 6-phosphofructokinase (Trypanosoma brucei brucei) (O15648 whole entry, looked up): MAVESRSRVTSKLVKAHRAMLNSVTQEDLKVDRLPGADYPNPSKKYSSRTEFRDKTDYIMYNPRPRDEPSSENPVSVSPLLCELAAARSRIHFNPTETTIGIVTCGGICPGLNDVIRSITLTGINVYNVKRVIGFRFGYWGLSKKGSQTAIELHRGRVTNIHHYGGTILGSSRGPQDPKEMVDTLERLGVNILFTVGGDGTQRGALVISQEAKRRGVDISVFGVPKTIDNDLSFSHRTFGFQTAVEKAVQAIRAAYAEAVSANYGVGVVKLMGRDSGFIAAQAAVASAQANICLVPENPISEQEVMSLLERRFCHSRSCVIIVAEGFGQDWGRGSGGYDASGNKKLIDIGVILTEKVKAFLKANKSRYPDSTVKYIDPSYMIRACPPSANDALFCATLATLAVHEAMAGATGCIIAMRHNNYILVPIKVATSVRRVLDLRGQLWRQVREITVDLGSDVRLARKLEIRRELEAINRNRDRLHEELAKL
Sequence of Luciferin 4-monooxygenase (Photinus pyralis) (P08659 whole entry, looked up): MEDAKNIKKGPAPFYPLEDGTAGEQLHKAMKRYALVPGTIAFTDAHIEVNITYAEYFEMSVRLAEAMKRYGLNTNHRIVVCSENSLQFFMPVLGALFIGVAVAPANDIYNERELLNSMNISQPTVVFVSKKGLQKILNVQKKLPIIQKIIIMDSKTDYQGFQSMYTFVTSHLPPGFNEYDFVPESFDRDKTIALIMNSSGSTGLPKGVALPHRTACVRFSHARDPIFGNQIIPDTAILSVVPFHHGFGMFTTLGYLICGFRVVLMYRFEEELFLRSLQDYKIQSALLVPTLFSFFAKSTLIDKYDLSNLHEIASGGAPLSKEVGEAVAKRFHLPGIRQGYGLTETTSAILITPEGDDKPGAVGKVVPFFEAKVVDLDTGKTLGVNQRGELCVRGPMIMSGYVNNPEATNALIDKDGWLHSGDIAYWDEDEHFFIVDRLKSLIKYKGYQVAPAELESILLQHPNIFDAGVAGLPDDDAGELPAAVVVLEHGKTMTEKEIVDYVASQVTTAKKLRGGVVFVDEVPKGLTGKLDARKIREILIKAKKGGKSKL
Sequence of 3',5'-cyclic-AMP phosphodiesterase 4B (Homo sapiens) (Q07343 whole entry, looked up): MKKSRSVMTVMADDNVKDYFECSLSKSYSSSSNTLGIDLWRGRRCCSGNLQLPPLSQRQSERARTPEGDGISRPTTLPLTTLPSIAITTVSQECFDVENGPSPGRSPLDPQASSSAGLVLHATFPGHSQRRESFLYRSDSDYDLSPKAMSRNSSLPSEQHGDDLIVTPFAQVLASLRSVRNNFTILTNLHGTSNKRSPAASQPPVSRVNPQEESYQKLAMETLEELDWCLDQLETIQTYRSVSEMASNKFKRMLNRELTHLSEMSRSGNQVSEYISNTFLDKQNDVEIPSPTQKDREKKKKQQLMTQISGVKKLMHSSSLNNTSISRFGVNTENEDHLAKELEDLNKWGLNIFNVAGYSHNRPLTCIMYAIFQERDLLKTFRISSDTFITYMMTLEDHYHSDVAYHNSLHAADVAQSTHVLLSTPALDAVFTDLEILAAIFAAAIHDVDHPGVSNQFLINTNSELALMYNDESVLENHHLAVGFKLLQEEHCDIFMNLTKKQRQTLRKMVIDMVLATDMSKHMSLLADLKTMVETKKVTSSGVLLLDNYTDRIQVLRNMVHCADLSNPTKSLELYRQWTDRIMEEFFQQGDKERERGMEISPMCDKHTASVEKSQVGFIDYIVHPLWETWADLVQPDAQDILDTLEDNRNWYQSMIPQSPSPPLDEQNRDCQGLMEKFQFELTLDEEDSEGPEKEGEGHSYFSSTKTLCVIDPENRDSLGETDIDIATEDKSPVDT
Sequence of Cytochrome P450 2D6 (Homo sapiens) (P10635 whole entry, looked up): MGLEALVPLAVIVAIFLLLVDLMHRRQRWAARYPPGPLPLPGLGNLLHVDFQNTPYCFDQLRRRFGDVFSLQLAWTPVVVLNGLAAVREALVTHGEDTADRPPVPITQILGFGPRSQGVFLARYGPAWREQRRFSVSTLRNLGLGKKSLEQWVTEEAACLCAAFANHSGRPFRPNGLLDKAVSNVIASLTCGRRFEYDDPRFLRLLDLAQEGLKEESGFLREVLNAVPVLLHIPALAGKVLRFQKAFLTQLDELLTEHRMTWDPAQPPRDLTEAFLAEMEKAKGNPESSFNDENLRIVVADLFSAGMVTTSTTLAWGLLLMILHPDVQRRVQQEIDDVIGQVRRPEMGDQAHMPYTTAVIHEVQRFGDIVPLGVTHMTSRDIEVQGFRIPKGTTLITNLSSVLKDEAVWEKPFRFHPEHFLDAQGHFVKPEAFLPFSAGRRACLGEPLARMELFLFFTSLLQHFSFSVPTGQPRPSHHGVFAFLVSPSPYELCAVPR

C[C@@](Cc1ccccc1)(NC(=O)CN)c1ccccc1
Potency [1]: > 46 µM
Potency [2]: > 46 µM
Potency [3]: inactive
Potency [4]: inactive
outcome [5]: inactive
Potency [6]: inactive
Potency [7]: inactive
Potency [8]: inactive
Potency [9]: inactive
activity, negative = inhibition ([10]; parasite line A): 17.9%
activity, negative = inhibition ([10]; parasite line B): 2.96%
Potency [11]: inactive
Potency [12]: inactive
Potency [13]: inactive
Potency [14]: inactive
Potency [15]: inactive
Potency [16]: 5.62 µM (active)
Potency [17]: inactive
Potency [18]: inactive
Potency [19]: inactive
Potency [20]: inactive
Potency [21]: inactive
Potency [22]: 9.53 µM (active)
Potency [23]: inactive
Potency [24]: inactive
Potency [25]: 3.79 µM (active)
Potency [26]: 4.78 µM (active)
Potency [27]: 12.6 µM (active)
Potency [28]: inactive
Potency [29]: inactive
Potency [30]: 8.49 µM (active)
Potency [31]: inactive
Potency [32]: inactive
Potency [33]: inactive
Potency [34]: 3.55 µM (active)
Potency [35]: inactive
Potency [36]: 3.79 µM (active)

COC(=O)c1ccc(C2/C(=C(\O)c3ccc(OC)c(C)c3)C(=O)C(=O)N2c2cc(C)on2)cc1 (centres undefined)
Potency [1]: > 20.6 µM

CC(=O)OC[C@@H]1O[C@@H](Oc2cc(OC(C)=O)c3c(=O)cc(-c4ccc(OC(C)=O)c(OC(C)=O)c4)oc3c2)[C@H](OC(C)=O)[C@H](OC(C)=O)[C@@H]1OC(C)=O
Potency [1]: > 46 µM
Potency [3]: inactive
Potency [37]: inactive
Potency [38]: inactive
Potency [39]: inactive

O=C(O)CCCC[C@@H]1SC[C@H]2NC(=O)N[C@H]12
Potency [1]: > 46 µM
Potency [2]: > 46 µM

CN1CCc2c(sc3ncn4nc(-c5ccccc5O)nc4c23)C1
Potency [1]: > 20.6 µM

CN[C@@H]1[C@H](O)[C@H](NC)[C@@H]2O[C@]3(O)C(=O)C[C@@H](C)O[C@H]3O[C@@H]2[C@H]1O
Potency [1]: > 46 µM
Potency [3]: inactive
Potency [40]: inactive
